Cruzain inh noDet = qHTS Assay for Promiscuous and Specific Inhibitors of Cruzain (without detergent); 200,000 compounds, 2.3% hits; purified cruzain, Z-FR-AMC fluorescence, no detergent; Cruzipain (Trypanosoma cruzi), P25779; Potency, µM, without a hit: max response, negative = inhibition, actives largely listed as inhibitors;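 further: plate controls were enzyme without inhibitor for no effect and buffer without enzyme for full effect; nearly all actives have a fitted effect of over 40% in size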
Target sequence (P25779 123-467 limits assumed): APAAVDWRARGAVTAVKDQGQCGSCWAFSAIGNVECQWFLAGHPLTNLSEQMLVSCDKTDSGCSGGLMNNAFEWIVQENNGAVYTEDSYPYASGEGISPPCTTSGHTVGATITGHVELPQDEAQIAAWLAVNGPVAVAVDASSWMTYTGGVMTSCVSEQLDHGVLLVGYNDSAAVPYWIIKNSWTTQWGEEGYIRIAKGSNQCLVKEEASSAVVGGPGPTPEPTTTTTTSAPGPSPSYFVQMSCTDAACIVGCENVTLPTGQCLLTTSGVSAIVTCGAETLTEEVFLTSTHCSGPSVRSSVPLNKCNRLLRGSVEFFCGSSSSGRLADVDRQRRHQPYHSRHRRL
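Detergent-free condition (0.00005% Triton X-100) in acetate buffer pH 5.5 with DTT. 1.5 nM enzyme and compound were pre-mixed 15 min, then 2 uM Z-FR-AMC substrate added; reaction progress from fluorescence change between first and third reads (60 s).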
Cruzain Triton = qHTS Assay for Promiscuous and Specific Inhibitors of Cruzain (with detergent); Cruzipain (Trypanosoma cruzi), P25779; purified cruzain, Z-FR-AMC fluorescence, 0.01% Triton; Potency, µM, for the others: max response, negative = inhibition, hits mostly inhibitors; 200,000 compounds, 0.43% hits; AID 1478, 2009;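 further: plate controls were neutral wells for no effect and buffer without enzyme for full effect; nearly all actives have a fitted effect of over 40% in size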
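Cysteine protease activity tested under reducing, mildly acidic conditions (100 mM sodium acetate pH 5.5, 5 mM DTT) plus 0.01% Triton X-100. Cruzain 1.5 nM; substrate Z-FR-AMC 2 uM; 15 min compound preincubation at room temperature.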
The depositor's hits bear a star; ? = inconclusive; ! = not active in a repeat. Most compounds without a hit are left out; they make up all but 2.4% or so of the library. The call rests on the fitted dose curve; in most records, active means well fitted curve in the direction sought with a large enough effect; inconclusive means small, poorly fitted or top-dose-only effect, or another doubt; inactive means no such curve, though single readings can be large; an effect the other way counts as inactive or inconclusive. Potency means the concentration at half of the fitted maximal effect.

SMILES | Cruzain inh noDet | Cruzain Triton
Cc1cc2ccc(=O)oc2cc1OC[C@@H](O)C(C)(C)O | 40µM* | -16%
COc1ccccc1CNS(=O)(=O)c1c(C(=O)N2CCC(C)CC2)c(C)n(C)c1C | -9% | 0%
Cc1cccc(NC(=O)CCc2c(C)nc3nc(CNC(=O)c4cccc(F)c4)nn3c2C)c1 | 15% | -6%
CCn1c2ccccc2c2cc(/C(C)=N/O)ccc21 | 2% | -10%
O=C(O)c1ccc(Nc2nc3ccccc3n3cnnc23)cc1 | -8% | 1%
COc1ccc(-c2cn3nc(N4CCCC(C(=O)NCc5ccc(Cl)cc5)C4)sc3n2)cc1 (stereo not given) | -2% | 14µM*
CCCn1c2ccc(C)cc2c2nnc(SCCN3CCCCC3)nc21 | ? | 14µM*
CCC(C)n1c(=N)c(C(=O)NC2CCCCC2)cc2c(=O)n3cc(C)ccc3nc21 (stereo not given) | 29% | 0%
COc1ccc(-c2c/c(=N\c3nc(-c4ccccc4)c(C)s3)c3ccccc3o2)cc1O | 10µM* | -4%
CCOC(=O)c1c(-c2ccccc2)csc1NC(=O)c1cc2ccccc2oc1=O | 16µM* | -3%
O=C(O)[C@H]1CCCC[C@@H]1c1c2ccc(=O)c(O)c-2oc2c(O)c(O)ccc12 | 0% | -18%
COc1ccccc1/C=C(/CC(=O)NCc1ccc(F)cc1)c1nc2ccccc2s1 | 16µM* | -7%
CN(C)S(=O)(=O)c1ccc(C(=O)Nc2nnc(SCc3cccc4ccccc34)s2)cc1 | ? | 0%
CN(C)S(=O)(=O)c1ccc(C(=O)Nc2cc(S(=O)(=O)Nc3ccccc3Cl)ccc2N2CCCCC2)cc1 | 25µM* | -5%
CCOC(=O)c1c(S(=O)(=O)NCC(=O)Nc2ccc(C)c(N(C)C)c2)c(C)n(C)c1C | 9% | 1%
COc1ccc(N2CC(NC(=O)c3ccc4c(c3)OCO4)CC2=O)cc1OC (stereo not given) | -5% | 0%
CC(=O)Nc1nonc1-c1nnc(SCC(=O)Nc2ccccc2Cl)n1C | 1% | -1%
CCc1ccc(NC(=O)CN2C(=O)C(=O)c3ccccc32)cc1 | 12% | -5%
COc1ccc(CCC(=O)c2c(O)cc(O[C@@H]3O[C@H](CO)[C@@H](O)[C@H](O)[C@H]3O[C@@H]3O[C@@H](C)[C@H](O)[C@@H](O)[C@H]3O)cc2O)cc1O | ? | 9%
CCOc1ccc(CCNC(=O)CCCn2nc(C)c3sc4ccccc4c3c2=O)cc1 | ? | -8%
COc1cc2c(cc1NC(=O)COc1ccc(Cl)cc1)oc1ccccc12 | -1% | -2%
COc1ccc(/C=N/N2CCN(C3c4ccccc4-c4ccccc43)CC2)cc1O | 15% | -4%
CCn1c2ccccc2c2cc(N)ccc21 | 7.9µM* | -2%
COc1cc(C(=O)NCC(c2ccco2)S(=O)(=O)c2cccs2)cc(OC)c1OC (stereo not given) | 7% | -1%
COc1ccc(-c2nc3c(c(=O)[nH]c(=O)n3Cc3ccccc3)n2C)cc1 | -9% | 1%
SMILES | Cruzain inh noDet | Cruzain Triton
CCOC(=O)c1c(NC(=O)C2CCN(S(=O)(=O)c3cccs3)CC2)sc(C)c1C | -18% | -4%
Cc1cc(/C=C(\C#N)C(=O)Nc2ccc(Cl)cc2)c(C)n1-c1ccc(N2CCOCC2)c([N+](=O)[O-])c1 | 7.9µM* | -6%
CO[C@@H]1[C@@H]2OP(=O)(O)OC[C@H]2O[C@H]1n1c(Sc2ccc(Cl)cc2)nc2c(N)ncnc21 | 6% | 7%
COc1cc(NS(=O)(=O)c2ccc(C)cc2C)cc(OC)c1OC | 1% | 2%
CCCCCCCCCCCCC/C=C\[C@@H](O)[C@@H](N)CO | 11% | 2%
CCOC(=O)c1ccc(NC(=O)Nc2ccc3snnc3c2)cc1 | -2% | -1%
CCOC(=O)c1c(-c2ccc(C)o2)csc1NC(=O)CSc1nnc(C)s1 | ? | -7%
CCCn1c(CCNC(=O)c2cccs2)nc2ccccc21 | 15% | 16µM*
Cc1ccc(S(=O)(=O)c2cc3c(=O)n4ccccc4nc3n(CC3CCCO3)c2=N)cc1C (stereo not given) | -28% | 32µM*
CCOC(=O)c1ccc(N2C(=O)c3n[nH]c(-c4cccs4)c3C2c2ccc(CC)cc2)cc1 (stereo not given) | 5µM* | -6%
O=C(NC1CCCC1)C(c1ccsc1)N(CCc1ccccc1)C(=O)Cc1cccs1 (stereo not given) | ? | 1%
O=C(CCC(=O)OCC(=O)c1ccc([N+](=O)[O-])cc1)NC1CCCCC1 | 2% | -4%
COc1ccc(Cl)cc1NC(=O)CN1c2ccccc2S(=O)(=O)c2ccccc21 | 20µM* | -9%
CC(=O)c1ccc(S(=O)(=O)Nc2ccc(-c3cn4c(C)csc4n3)cc2)cc1 | 25µM* | -4%
O=C(NCCCN1CCc2ccccc2C1)C1CCN(c2nnc(-n3cccc3)s2)CC1 | -24% | 25µM*
O=C(NCCCc1ccccc1)c1ccccc1 | 1% | 5%
O=S(=O)(O)n1ccnc1 (tested in a mixture with another compound) | 2% | 1%
Cc1ccc2nc(-c3cc(N)cc(N)c3)oc2c1 | ? | -1%
Cc1ccc(CN2COc3c(Cl)cc4c(-c5ccccc5)cc(=O)oc4c3C2)cc1 | -1% | -4%
CCOC(=O)c1ccc(NC(=O)c2ccc3c(c2)NC(=O)c2ccccc2S3)cc1 | 6% | -1%
Cc1ccc(C)c(N2CCN(C(=O)c3cc(C)nc4c3c(C)nn4-c3ccccc3)CC2)c1 | 8% | -5%
CN1CSC2=C(C#N)C(c3cccc(OCc4ccccc4)c3)CC(=O)N2C1 (stereo not given) | 6% | -13%
O=C(Nc1ccc(Cl)cc1C(=O)c1ccccc1)c1ccccc1 | -17% | 1%
COc1cc2c(cc1NC(=O)C(C)Sc1nc3ccccc3n1C)oc1ccccc12 (stereo not given) | 25µM* | 1%
CCOCCc1nn2c(=O)cc(COC(=O)c3ccccc3NC(=O)c3cccs3)nc2s1 | -1% | 1%
SMILES | Cruzain inh noDet | Cruzain Triton
O=C(Nc1cccc(Cl)c1N1CCCC1)c1cccc(-c2cc3ccccc3oc2=O)c1 | 10µM* | 0%
COc1ccc2[nH]cc(CCNc3ncncc3-c3ccccc3C(F)(F)F)c2c1 | 1% | -2%
Cc1ccc(/C=N/N2CCN(Cc3cccc4ccccc34)CC2)s1 | 10µM* | 0%
O=C(NC1CCCCC1)N1CCCC(c2nc3ccccc3[nH]2)C1 (stereo not given) | 5µM* | ?
CCOc1ccc(/C=C/c2nc(C#N)c(NCCCN(C)C)o2)cc1 | ? | -16%
CCCCNC(=O)NS(=O)(=O)c1ccc(N)cc1 | -2% | 0%
O=C(Nc1cccc(-c2nc3cccnc3s2)c1)C1c2ccccc2Oc2ccccc21 | 20µM* | 0%
CCC(Sc1nnc(C)n2c1cc1sccc12)C(=O)Nc1ccccc1F (stereo not given) | 11% | -5%
O=C(CCN1CCCCC1)c1ccc2c(c1)OCCO2 | -26% | -14%
CC(C)c1ccc(C2c3c(-c4ccccc4O)n[nH]c3C(=O)N2CCc2ccccc2)cc1 (stereo not given) | 20µM* | -4%
COc1cc2c(cc1OC)[C@@H]1C(=O)c3ccc4c(c3O[C@@H]1CO2)C=CC(C)(C)O4 | ? | -6%
COc1ccc(CCNc2nc3ccccc3n3nnnc23)cc1OC | 0% | 0%
O=C(CSc1nc(C2CC2)nc2ccccc12)N1c2ccccc2Sc2ccc(C(F)(F)F)cc21 | 4µM* | 2%
COc1ccc(/C=N/n2cc(-c3ccc(OC)cc3)nc2N)cc1 | 32µM* | -8%
CN(C)C(=O)c1ccc2c(c1[N+](=O)[O-])C(=O)c1ccccc1C2=O | -11% | 0%
CCOC(=O)C1=C(c2ccccc2)N=c2s/c(=C\c3ccco3)c(=O)n2C1c1cccs1 (stereo not given) | ? | -1%
C/C(=N\Nc1nc(-c2cc(C)ccc2C)cs1)c1cc2ccccc2oc1=O | 25µM* | ?

Source: PubChem BioAssay (National Center for Advancing Translational Sciences (NCATS))
